# PubChem BioAssay AID463173 (ICCB-Longwood Screening Facility, Harvard Medical School, 2010)
# Out of some 52,000 compounds screened, about 1,700 (3.3%) were called active. This is one part of a sample in which actives are shown more often than they occur. Values without a mark were called inactive. No stated cut-off is given here; in the data, active means survival mostly below about 52% (no sharp cut-off); inactive means mostly above about 56%.
# Tested on: Wild type
# Assay: S. aureus survival, RN4220 and DeltatarO strains – OD600, teichoic acid synthesis inhibitors, primary screen (AID 463173)
# Settings: S. aureus RN4220 wild type/DeltatarO growth, OD600, 18 h, stronger effect = lower value, screened at 18.75 µg/mL (by protocol)
row,SMILES,survival
1,Cc1ccc(NC(=O)CCc2c(C)nn(-c3ccc(N4CCCCC4)nn3)c2C)cc1F,146%
2,Cc1ccc(CCNC(=O)C2CCCN(Cc3nc(-c4cccc(Cl)c4)oc3C)C2)cc1 (stereo unspecified),9% (active)
3,O=C(Nc1ccc2oc(-c3ccncc3)nc2c1)c1ccccc1Cl,73%
4,Cc1ccc(N2CCN(C(=O)C3CCN(c4ncnc5c4nc4n5CCCCC4)CC3)CC2)c(C)c1,55%
5,Cc1cc(NC(=O)CSc2nc(-c3cccc(F)c3)nc3c2c(=O)n(C)c(=O)n3C)no1,68%
6,CCOc1ccc(NC(=O)c2cnn(-c3ccc(C)c(C)c3)c2C2CCN(C(=O)OC(C)(C)C)CC2)cc1,89%
7,N#Cc1ccccc1Cn1c(SCC(=O)NCc2ccccc2)nc2ccccc21,75%
8,Cc1ccc2sc(N3CCN(C(=O)CCS(=O)(=O)c4ccc(Cl)cc4)CC3)nc2c1C,75%
9,COc1ccc(N2CCN(C(CNC(=O)C(=O)NCCc3ccccc3)c3cccnc3)CC2)cc1 (stereo unspecified),84%
10,Cc1ccccc1NC(=O)c1ccc(NC(=O)N2CCSc3ncccc32)cc1,-4% (active)
11,Cc1ccc(Cl)cc1NC(=O)C1CCN(c2nnc(C)c3c(C)n(-c4ccccc4)nc23)CC1,71%
12,O=C(c1ccc2c(c1)N(Cc1ccc(Cl)cc1)C(=O)c1ccccc1S2=O)N1CCOCC1 (stereo unspecified),83%
13,COc1ccc(NC(=O)CSc2nc3ccccc3nc2N2CCOCC2)c(OC)c1,65%
14,Cc1ccc(C)c(NC(c2ccccc2)c2nnc(-c3ccccc3F)o2)c1 (stereo unspecified),5% (active)
15,CCc1ccc(OC(C)C(=O)Nc2c(C(=O)c3ccccc3)oc3ccccc23)cc1 (stereo unspecified),13% (active)
16,Cc1cc(C(=O)Nc2ccc(C(C)C)cc2)c2c(C)nn(-c3ccccc3)c2n1,80%
17,CCc1ccccc1NC(=O)Cn1nc2c3cc(F)ccc3n(Cc3cccc(C)c3)cc-2c1=O,71%
18,CCOC(=O)C(C)Sc1nc(-c2ccccc2Cl)cc(-c2ccccc2)c1C#N (stereo unspecified),79%
19,Cc1cc(C(F)F)n2nc(C(=O)Nc3ccc(F)c(Cl)c3)nc2n1,83%
20,Cc1ccc(Cl)cc1N1CCN(C(=O)c2c(C)oc3ncnc(N4CCCCC4)c23)CC1,-6% (active)
21,COc1ccc(CNC(=O)c2cnc3cc(C)ccn3c2=O)cc1,85%

row,SMILES,survival
1,COc1ccccc1NC(=O)C(=O)NCC(c1ccc2c(c1)OCO2)N1CCN(C)CC1 (stereo unspecified),81%
2,CCn1c(=O)n(-c2ccc3c(c2)OCO3)c2nc(-c3ccc(C(C)C)cc3)nc(C(N)=O)c21,130%
3,COc1ccc(-n2c(SCC(=O)N3CCC(C)CC3)nc3c([nH]c4ccccc43)c2=O)cc1,79%
4,CCc1ccc2oc(C(=O)NCCc3ccc(OC)c(OC)c3)cc(=O)c2c1,83%
5,Cc1nc2nc(SCC(=O)NCCc3ccccc3)nn2c(C)c1Cc1c(F)cccc1Cl,65%
6,COc1ccc(C)cc1NS(=O)(=O)c1c(C(=O)N2CCC(C)CC2)c(C)n(C)c1C,85%
7,CN(C)CCN(Cc1ccccc1)S(=O)(=O)c1ccc2[nH]c(=O)ccc2c1,76%
8,COc1ccc(C2=C(C)C(=O)N(Cc3ccc(C(=O)NCc4ccccc4C)cc3)S2(=O)=O)cc1,66%
9,O=c1cc(-c2ccccc2)nc(SCc2nc(-c3ccc(C(F)(F)F)cc3)no2)[nH]1,150%
10,CCOC(=O)c1c(-c2ccc(C)cc2)csc1NC(=O)c1nc(SC(C)C)ncc1Cl,85%
11,CCOC(=O)C1NC(=O)CC1c1ccccc1 (stereo unspecified),99%
12,CNC(=O)c1c[nH]c2ccc(S(=O)(=O)Nc3cccc(Cl)c3C)cc2c1=O,82%
13,COc1ccc(CC(=O)NCC(c2ccc(N(C)C)cc2)N2CCOCC2)cc1 (stereo unspecified),81%
14,CCC(O)c1cc2c(cc1NC(=O)c1cccc(Br)c1)OCCO2 (stereo unspecified),71%
15,Cc1cccc(-c2nc(CN3CCCC(C(=O)NCc4ccc(Cl)cc4)C3)c(C)o2)c1 (stereo unspecified),2% (active)
16,CCc1ccc(C2C(C(=O)Nc3ccccc3OC)=C(C)Nc3c(C(=O)Nc4ccc(C)cc4)cnn32)cc1 (stereo unspecified),74%
17,COc1ccc(C(=O)NCc2nnc(SCC(=O)Nc3ccccc3)n2-c2ccc(F)cc2)cc1,78%
18,Cc1ccccc1C(=O)NC1CCN(CC(=O)NC2CCCCC2)CC1,98%
19,CCOC(=O)c1cnc2c(C)cc(C)cc2c1Nc1ccccc1OCC,-1% (active)
20,CCn1cc(C(=O)NCC(C)C)c(=O)c2cc(F)c(N3CCN(C(=O)c4ccco4)CC3)cc21,107%
21,O=C(O)c1c(-c2ccccc2)oc2ccc(OCc3c(F)cccc3Cl)cc12,38%

row,SMILES,survival
1,Cc1cccc(-n2nc(C)c(C(=O)N3CCN(c4ccccc4)CC3)c2-n2cccc2)c1,53%
2,CN(C)c1ccc(NC(=O)CSC2=Nc3ccccc3C3=NC(CC(=O)NCc4ccc5c(c4)OCO5)C(=O)N23)cc1 (stereo unspecified),124%
3,COC(=O)c1ccc(C2c3c(-c4ccc(Br)cc4)n[nH]c3C(=O)N2c2ccc(Cl)cc2)cc1 (stereo unspecified),75%
4,Cc1ccc(S(=O)(=O)CCC(=O)N2CCN(c3nc4c(C)c(Cl)ccc4s3)CC2)cc1,68%
5,CCOC(=O)C1C(=O)N(C(=O)c2cncc(Br)c2)CC1c1ccccc1 (stereo unspecified),112%
6,CCCN(CCC)S(=O)(=O)c1ccc(C(=O)N2CCn3c4c(c5cc(C)ccc53)CCCC42)cc1 (stereo unspecified),82%
7,CCOc1ccc(-c2c(C)nn3c(-c4ccccc4)c(C(=O)NCCOC)cnc23)cc1OCC,-6% (active)
8,CCOc1ccc(-n2cc(-c3ccccc3)c3c(NCCc4ccccc4)ncnc32)cc1,74%
9,Cc1sc2c(c1C)c(=O)n(CCc1ccccc1)c(=O)n2Cc1ccc(C(C)(C)C)cc1,85%
10,Fc1ccccc1C(NCCc1ccc(Cl)cc1)c1nnc(-c2ccccc2)o1 (stereo unspecified),-1% (active)
11,CCN(c1ccccc1)S(=O)(=O)c1ccc(NC(=O)c2nc(S(C)(=O)=O)ncc2Cl)cc1,0% (active)
12,COc1cc(OC)c(NC(=O)c2nn(C)c3c2COc2ccccc2-3)cc1Cl,111%
13,CCOC(=O)c1ccc(CSc2nnc3cc(C)c4ccccc4n23)cc1,108%
14,CCN(CC)CCn1c(-c2ccccc2)csc1=Nc1ccccc1,45%
15,COc1cccc(Nc2nc3ccccc3c3nncn23)c1,84%
16,CCn1c2ccccc2c2cc(CN3CCN(Cc4ccc(Cl)cc4)CC3)ccc21,-2% (active)
17,CC1(C)CC(=O)C/C(=N\NC(=O)CCc2ccccc2)C1,122%
18,Cc1ccc(C)c(N2CCN(c3nc4ccccc4n4c(C)nnc34)CC2)c1,87%
19,CCOC(=O)c1cnc2ccc(C)cc2c1NCCc1ccc(OC)c(OC)c1,117%
